Test results from PubChem BioAssay (EPA / NIEHS).
Calls of active or inactive are those of the source. How the source made its calls: active means hit-call score of the fitted dose curve at least 0.9, where 1 is the maximum; inactive means score below 0.9.

The compounds below were run on growth arrest and DNA damage 45 (GADD45B), GADD45B (gene 4616) (assay: LTEA_HepaRG_GADD45B: Life Technologies and Expression Analysis (LTEA) Assay for growth arrest and DNA damage 45 (GADD45B) using HepaRG (AID 2283461)). Conditions: mRNA level, 48 h; actives raise or lower the signal.
Method: LTEA_HepaRG is a cell based, multiplexed-readout assay that uses HepaRG, a human liver cell line, with measurements taken at 48 hours after chemical dosing on a 96-well plate.LTEA_HepaRG_GADD45B is one of 102 assay component(s) measured in the LTEA HepaRG cell culture assay. It is a marker of Cell proliferation, survival, death.Data from the assay component LTEA_HepaRG_GADD45B was analyzed into 1 endpoint. This assay endpoint, LTEA_HepaRG_GADD45B, was analyzed with bidirectional fitting relative to DMSO as the negative control and baseline of activity. Using a type of inducible reporter, measures of mRNA induction for gain or loss-of-signal activity can be used to understand regulation of transcription factor activity. To generalize the intended target to other relatable targets, this assay endpoint is annotated to the mutagenicity response intended target family, where the subfamily is Cell proliferation, survival, death.
A total of 1060 chemcials from the ToxCast library were tested in eight-point concentration-response experiments. Cell culture and cytotoxicity assays were conducted at Thermo Fisher Scientific's Custom Services facility (Madison, WI). A single lot of human HepaRG cells (Thermo Fisher Scientific, Frederick, MD) was used for the cell culture experiments. 96-well format collagen type I coated plates of human HepaRG cells were prepared using established methods. Briefly, cryopreserved HepaRG cells were thawed, plated at a density of approximately 100,000 cells/well in HepaRG Thaw, Plate, and General Purpose media (HPRG770, Thermo Fisher Scientific), and incubated for 48 hours. 0.5% DMSO was selected as vehicle control to balance the requisite need of DMSO in HepaRG cultures to maintain differentiation (for example, baseline metabolism, proportions of hepatocytes vs. cholangiocytes), while enabling further hepatic receptor pathway activation (for example, PXR and CAR) in response to chemical exposure. 48 hours after plating, the culture medium was replaced with HepaRG Serum-Free Incudtion Media. Cells were exposed to each test chemical in duplicate and maintained in CO2 incubators for another 48 hours. Chemical plates were thawed to room temperature and 200x concentrations of treatment groups were prepared. 8-point conentration-reponse curves were made with the highest exposure at 100 uM, followed by half-log dilutions, all in 0.5% DMSO. Each test plate contained variouse controls, induction positive controls (1mM phenobarbital), cytotoxicity positive controls ([…] aflatoxin B1), vehicle controls (0.5% DMSO), and total lysis controls (0.5% DMSO). Cell morphology images were taken using an Essen IncuCyte FLR automated microscope, with six 96-well plates imaged in about 24 minutes. Images were captured and exported and JPEG files. Spent culture media was transfered to black-well plates for the LDH assay, and remaining media was sorted at -80 C for later use. Cells were treated with RLT buffer and frozen until shipped for gene expression analysis. Total RNA was isolated from the cell suspension in 75 uL of Buffer RLT (Qiagen, Germantown, MD 20874) by Quintiles/Expression Analysis (Durham, NC) using a custom isolation procedure. Total RNA from each plate well was transferred to a preamplification plate. Fluidigm's 96.96 Dynamic ArrayTM (Fluidigm, Amsterdam, the Netherlands) technology was used for gene expression analyses by quantitative reverse transcription polymerase chain reaction (qRT-PCR, performed by Quintiles/Expression Analysis, Durham, NC)89. Standard TaqManTM Assays (Applied Biosystems/ThermoFisher Scientific, Foster City, CA) were used to assess the expression of 93 genes selected based on their selectivity and sensitivity to important hepatic receptors known to be modulated by environmental chemicals; importance in human hepatocyte functionality; and hepatotoxicity. […]
`Cc1[nH]nc2c1N=C(c1ccccc1Cl)c1cc([N+](=O)[O-])ccc1N2` was tested, and the AC50 was 4.57 µM (active).
For `CN(C)CCOC(c1ccccc1)c1ccccc1`, the outcome was “inactive”.
`CS(=O)(=O)c1ccc([C@@H](CC2CCCC2)C(=O)Nc2cnccn2)cc1Cl` was tested, and the outcome was “inactive”.
`CCCCC=O` was tested, and the outcome was “inactive”.
In the case of `O=C(c1ccccc1)c1ccccc1`, the outcome is reported as “inactive”.
`CCCCc1oc2ccccc2c1C(=O)c1cc(I)c(OCCN(CC)CC)c(I)c1` was tested, and the AC50 was 59.6 µM (active).
`CC(=O)Nc1ccc(O)cc1` was tested, and the outcome was “inactive”.
`CCCCCCCCCCCCCCC` was tested, and the outcome was “inactive”.
`CCC(C)c1ccccc1O` (stereo unspecified) was tested, and the outcome was “inactive”.
With `N=C(N)c1ccc(OCCCCCOc2ccc(C(=N)N)cc2)cc1` the AC50 was 7.1 µM (active).
For `CCCCC(CC)C(=O)O` (stereo unspecified), the outcome was “inactive”.
In the case of `CCCCCCCCCCCCOS(=O)(=O)O`, the outcome is reported as “inactive”.
`OCC(CO)(CBr)CBr` was tested, and the outcome was “inactive”.
In the case of `CN(Cc1cnc2nc(N)nc(N)c2n1)c1ccc(C(=O)N[C@@H](CCC(=O)O)C(=O)O)cc1`, the outcome is reported as “inactive”.
`O=C(CCCN1CCC(O)(c2ccc(Cl)cc2)CC1)c1ccc(F)cc1` was tested, and the outcome was “inactive”.
For `O=C1NS(=O)(=O)c2ccccc21`, the outcome was “inactive”.
